hgDAF12 agonist = hgDAF-12 agonism, primary luciferase screen; HEK293 GAL4-hgDAF12 UAS-luciferase reporter, agonist luminescence; normalized to butyrate control; activation, % at 6.8 µM; actives 1.8% (n = 370,000);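 active = activation above a cutoff set at the mean of all screened compounds plus 3 SD, cut at about 10% in these data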;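 note: 0% = DMSO wells and 100% = sodium butyrate wells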
FXN GAA850 act = frataxin GAA850 promoter activation | HEK293 lucGAA850 FXN promoter luciferase reporter, 24 h; percent of 10 µM SAHA response | activation, % at 6 µM | actives 0.56% (n = 360,000);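 active = activation above the average of all compounds screened plus 3 SD, cutoff fixed separately per campaign, cut at about 7.5% in these data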;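 note: 0% = DMSO wells and 100% = 10 µM SAHA wells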
DAX1 inh-1 = inhibitors of DAX1 repression of SF-1 activated StAR promoter; HEK293T StAR-luciferase reporter, SF-1/DAX-1 repression relief; inhibition, % at 6.8 µM; actives 1.1% (n = 370,000);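 active = inhibition above the mean over all tested compounds plus 3 SD, cut at about 3.6% in these data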;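 note: 0% = DAX-1 cells with DMSO and 100% = cells lacking DAX-1 with DMSO; higher inhibition means more luminescence from relief of DAX-1 repression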
DAX1 inh-2 = NR0B1 (DAX1) inhibition. P51843. HEK293 Gal4-DAX1 luciferase reporter, luminescence. actives 0.99% (n = 340,000). inhibition, % at 6.75 µM. AID 504766;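 active = inhibition above the mean over all tested compounds plus 3 SD, cut at about 4.2% in these data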;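 note: 0% = DAX1-transfected cells with DMSO and 100% = empty-vector control cells with DMSO; inhibition shows as a rise in luminescence from relieved DAX1 repression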
Target sequence (P51843 207-470 limits assumed): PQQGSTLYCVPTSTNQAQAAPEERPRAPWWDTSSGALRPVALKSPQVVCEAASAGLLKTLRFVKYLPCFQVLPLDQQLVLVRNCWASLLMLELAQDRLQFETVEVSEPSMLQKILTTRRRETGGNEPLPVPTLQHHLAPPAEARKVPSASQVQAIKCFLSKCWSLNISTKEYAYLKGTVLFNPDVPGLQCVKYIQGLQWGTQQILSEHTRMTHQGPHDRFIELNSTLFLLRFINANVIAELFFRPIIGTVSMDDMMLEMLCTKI
hcDAF-12 act = activators of H. contortus DAF-12 nuclear receptor; HEK293 hcDAF-12 lit1-tk-luc reporter, luminescence; 0% DMSO, 100% Δ7-dafachronic acid; activation, % at 6.8 µM; actives 1.4% (n = 370,000); AID 652067;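 active = activation above the mean of all tested compounds plus 3 SD, cut at about 5.5% in these data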;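 note: 100% = response to 3 µM Δ7-dafachronic acid high control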
ssDAF12 agonist = activators of S. stercoralis DAF-12 nuclear receptor; activation, % at 6.8 µM; HEK293 ssDAF-12/GRIP1 lit1-tk-luc reporter, luminescence; % of 3 µM dafachronic acid response; actives 1% (n = 370,000); AID 652126;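 active = activation above the mean over all tested compounds plus 3 SD, cut at about 0.9% in these data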;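 note: 0% = DMSO-only wells and 100% = 3 µM delta7-dafachronic acid wells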
* = called active by the depositor; nt = not tested or not shown. Rows were chosen to be rich in hits. Some 4.5% of all compounds tested hit in one or more screens of this group.

SMILES	hgDAF12 agonist	FXN GAA850 act	DAX1 inh-1	DAX1 inh-2	hcDAF-12 act	ssDAF12 agonist
O=C(NCc1ccccc1)C1Cc2c(-c3ccc4c(c3)OCO4)ccnc2O1 (stereo not drawn)	-3	-2	4.4*	nt	0	-1
CN(CC(=O)Nc1ccccc1Cl)C(=O)c1cc2c(s1)CCCCC2	3	1	-2	-1	-1	-1
Cc1cc(/C=N/NC(=O)c2cccs2)c(C)n1-c1ccccc1	-9	-11	-1	-1	-2	-2
CN1C(=O)/C(=C/c2ccc(O)c([N+](=O)[O-])c2)N(C)C1=S	3	0	1	4.2*	0	-1
CC[C@H](C)C(=O)O[C@H]1CCC=C2C=C[C@H](C)[C@H](CC[C@@H]3C[C@@H](O)CC(=O)O3)[C@H]21	1	-2	3.9*	0	-2	-1
Cc1cc(NC(=O)CCCC(=O)N(CC(=O)NCCc2ccccc2)Cc2ccc(F)cc2)no1	-2	-1	-1	0	0	1.1*
COc1cccc(/C=C2\CC3(OC(=O)c4cccc(F)c4)CCCN2C3)c1 (stereo not drawn)	-3	nt	0	nt	1	-1
CC(c1ccccc1)c1nnc(N)s1 (stereo not drawn)	-1	0	0	4.7*	-1	-1
O=C(NNC1CC(=O)N(c2ccc(Cl)cc2)C1=O)c1ccccc1Cl (stereo not drawn)	3	1	-1	0	3	-1
Clc1cc(Cl)cc(CNC2CCC23CCCCC3)c1 (stereo not drawn)	0	nt	nt	nt	-1	-1
COc1ccc(/C=C/c2nc3ccccc3n2C)cc1	-12	-9	-2	-4	-4	-3
O=C(Nc1ccnn1C1CCN(Cc2c[nH]c3ccccc23)CC1)c1ccccc1	3	1	2	1	6.2*	-1
O=C(CSc1nnc(SCc2ccccc2)s1)N/N=C/c1c[nH]c2ccccc12	1	2	-1	1	-1	-2
CCN(C(=O)C1CCN(c2ncccn2)CC1)c1ccccc1	-2	nt	0	nt	0	-2
O=C(CSC1=NCCS1)Nc1nc2ccccc2s1	4	1	0	1	1	1.2*
Cc1ccc(CN2CCCCC(NC(=O)c3ccc(COc4ccccc4)cc3)C2=O)cc1 (stereo not drawn)	-4	nt	-3	nt	-5	-2
C[C@@H]1CN([C@H](C)CO)C(=O)CCCn2cc(nn2)CO[C@H]1CN(C)C(=O)Nc1cccc(Oc2ccccn2)c1	0	-2	0	6.3*	-1	-1
Cc1ccc(-n2c(Cn3ncc4ccccc4c3=O)n[nH]c2=S)cc1	-1	-1	0	1	1	1.3*
Cc1cc(S(=O)(=O)Nc2c(C(=O)O)[nH]c3ccccc23)ccc1F	1	4	0	0	2	1.1*
Cc1cccc(C(=O)NCCc2ccccc2)c1	13*	2	3	3	3	0
CCCC1CCC2(CCCN2CCOC(=S)NCc2cccc(C)c2)CC1 (stereo not drawn)	4	nt	nt	nt	0	-2
CC1(C)CC(=O)N(CC(=O)N2CCN(c3cccc(C(F)(F)F)c3)CC2)c2ccccc2S1(=O)=O	-2	nt	-1	nt	-2	-2
COc1ccc(NC(=O)c2ccc3c(c2)OCO3)cc1Cl	10*	-1	4.0*	2	3	1
COC(=O)c1cc2c(c3c4cc(F)ccc4n(S(=O)(=O)c4cccc(C)c4)c13)C(=O)N(Cc1ccc(C(F)(F)F)cc1)C2	1	nt	-1	nt	2	0
Cc1ccccc1-c1nc2sc3c(c2c(=O)n1N)CCCC3	-2	-4	0	4.5*	-2	-1
SMILES	hgDAF12 agonist	FXN GAA850 act	DAX1 inh-1	DAX1 inh-2	hcDAF-12 act	ssDAF12 agonist
Cc1ccc(Cl)cc1NC(=O)NCc1cccnc1	1	-1	0	0	-1	-2
CC(=O)CSc1nnc(-c2ccc(S(=O)(=O)N3CCOCC3)cc2)n1C	0	2	0	5.4*	0	-1
CN1CCSc2ccc(C(=O)NCc3cccc(F)c3)cc21	3	3	-1	1	-1	-2
C[C@]12CC[C@@H]3c4cc(O)c(O)cc4CC[C@H]3[C@@H]1CC[C@@H]2O	-1	2	-3	0	-3	-1
O=C(NCC1COCCO1)C1CCN(S(=O)(=O)c2cccc3ccccc23)CC1 (stereo not drawn)	0	nt	-1	nt	-1	-1
CC(=O)c1ccc(NCCCN2CCC(C(O)(c3ccccc3)c3ccccc3)CC2)cc1	0	nt	1	nt	0	-1
CCCCN1CCC(COC(=O)c2cc(Cl)c(N)c3c2OCCO3)CC1	4	2	4.5*	2	-2	-1
O=C(NCCc1c[nH]c2ccccc12)OCc1cn(-c2ccc(F)cc2)nn1	2	nt	-1	nt	0	-1
COc1ccc(-c2cc3nc(C)n(N)c(=O)c3s2)cc1	-9	-12	-1	-9	-4	-3
Cc1nc(-c2cc(-c3ccc(Cl)cc3)no2)cs1	3	6	1	4.5*	0	-1
Cc1cc(C)nc(NS(=O)(=O)c2ccc(NC(=O)c3ccc(O)cc3O)cc2)n1	0	1	0	1	5.7*	0
Cc1ccc(-c2oc3ccccc3c(=O)c2O)cc1	1	5	1	1	1	0
O=C(Nc1ccc(F)c(Cl)c1)c1ccccc1NC(=O)C1CCCCC1C(=O)O (stereo not drawn)	7	6	1	1	2	0
COc1ccccc1Cc1c(-c2ccc(F)cc2)nc2ccc(Br)cn12	8	nt	0	nt	3	1.3*
CC(C)Oc1cccc(-c2cc(C(=O)NN3CCOCC3)c3ccccc3n2)c1	2	0	-5	0	0	-1
COc1cc(-c2nnc(-c3cc(-c4ccccc4)nc4ccccc34)o2)cc(OC)c1OC	0	1	0	2	1	1.2*
CC(=O)Nc1ccc(C=NNc2ccc(S(=O)(=O)Nc3ccccc3C(=O)O)cc2[N+](=O)[O-])cc1	-1	-1	0	1	0	-1
C/C(=N\NC(=O)c1cccc2ccccc12)c1cccs1	1	6	1	1	-1	0
O=C(N/N=C/C(Cl)=C\c1ccccc1)c1cnccn1	4	3	0	0	0	-1
COC(=O)[C@]12C[C@H](CC(=O)N3CCN(C(=O)C4CC4)CC3)C(=O)N(CCc3ccc(OC)c(OC)c3)C1=C[C@H](C1CCCC1)O[C@@H]2C	0	nt	0	nt	-2	-2
COc1cc(OC)c(Nc2cc(C)nc3nc(C)nn23)cc1Cl	-1	2	0	7.2*	-2	-1
Cc1cc(C)c2c(n1)sc1c(=O)n(Cc3ccc(F)cc3)cnc12	-1	0	0	4.5*	0	0
COc1ccccc1N1CCN(CCOc2c(OC)cccc2OC)CC1	-3	-5	0	4.6*	-1	-1
COc1cccc(-c2nnc(SCC(=O)N3CC(C)CC(C)C3)o2)c1 (stereo not drawn)	-1	0	0	6.7*	-4	-1
